In general, AC50 refers to the midpoint of the concentration-response curve, whichever way the signal moves.

Outcome and AC50 data for 26 compounds are collected here from PubChem BioAssay (EPA / NIEHS).

The structures appear in SMILES notation. “And” between values parts separate entries of the source, which are not always exact repeats. Identical values can stand only once. The source made the active and inactive calls. How the source made its calls: active means hit-call score of the fitted dose curve at least 0.9, where 1 is the maximum; inactive means score below 0.9.

Read-out in the experiment: Transforming Growth Factor (TGFA), TGFA (gene 7039)
In words: LTEA_HepaRG_TGFA: Life Technologies and Expression Analysis (LTEA) Assay for Transforming Growth Factor (TGFA) using HepaRG (AID 2283532). As to conditions: mRNA level, 48 h; actives raise or lower the signal. Put shortly:
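Gene expression of TGFA was quantified by qRT-PCR after human HepaRG cells were treated for 48 h with test chemicals (eight concentrations, highest 100 uM, 0.5% DMSO). Activity in either direction was fitted relative to DMSO.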
Turning to `CCOC(=O)C(C)Oc1ccc(Oc2cnc3cc(Cl)ccc3n2)cc1` (stereo unspecified), the compound was classed as inactive.

Turning to `CC(C)(c1ccc(O)cc1)c1ccc(O)cc1`, the compound was classed as inactive.

Consider `COc1c(Cl)ccc(Cl)c1C(=O)O`, for which the call was inactive.

For `O=C(c1ccccc1)C1CCCCC1`, the compound was classed as inactive.

Consider `CC(=O)[C@H]1CC[C@H]2[C@@H]3CCC4=CC(=O)CC[C@]4(C)[C@H]3CC[C@]12C`, for which the concentration at half-maximal activity (AC50) is 33.1 µM (active).

Take `COC(=O)c1ccc(I)cc1S(=O)(=O)NC(=O)Nc1nc(C)nc(OC)n1`: the compound was classed as inactive.

As to `C#CCOC(=O)[C@@H](C)Oc1ccc(Oc2ncc(Cl)cc2F)cc1`, the result was inactive.

For the compound `COCCO`, the compound was called inactive.

For `CCN(Cc1c(F)cccc1Cl)c1c([N+](=O)[O-])cc(C(F)(F)F)cc1[N+](=O)[O-]`, the result was inactive.

For `CCCOC(=O)c1ccc(C(=O)OCCC)nc1`, the compound was called inactive.

Turning to `CCCCCCC(C)OC(=O)COc1nc(F)c(Cl)c(N)c1Cl` (stereo unspecified), the result was inactive.

`C[C@]12CC[C@@H]3c4ccc(O)cc4C[C@@H](CCCCCCCCCS(=O)CCCC(F)(F)C(F)(F)F)[C@H]3[C@@H]1CC[C@@H]2O` (stereo partly specified): the half-maximal activity concentration (AC50) was 0.0998 µM (active).

Consider `O=C(O)c1ccccc1`, for which the compound was classed as inactive.

`CCCCCOC(=O)COc1cc(N2C(=O)C3=C(CCCC3)C2=O)c(F)cc1Cl`: the outcome was inactive.

As to `CCCCOCCOCCOCc1cc2c(cc1CCC)OCO2`, the result was inactive.

In the case of `CCOC(=O)C(C)Oc1ccc(Oc2nc3ccc(Cl)cc3o2)cc1` (stereo unspecified), the call was inactive.

With `CCCCOC(=O)[C@@H](C)Oc1ccc(Oc2ccc(C(F)(F)F)cn2)cc1`, the call was inactive.

As for `S=C([S-])NCCNC(=S)[S-].[Mn+2]`, the AC50 was 7.01 µM (active).

Regarding `C=CCOC(Cn1ccnc1)c1ccc(Cl)cc1Cl` (stereo unspecified), the AC50 is 50 µM (active).

As to `CCN(CC)C(=O)c1cccc(C)c1`, the call was inactive.

With `N[C@@H](Cc1cc(I)c(Oc2ccc(O)c(I)c2)c(I)c1)C(=O)O`, the compound was classed as inactive.

As for `O=C(Nc1ccc([N+](=O)[O-])cc1Cl)c1cc(Cl)ccc1O`, the AC50 was 1.93 µM (active).

For the compound `CCSC(=O)N(CC(C)C)CC(C)C`, the compound was classed as inactive.

As to `CCCN(CCC)c1c([N+](=O)[O-])cc(C(F)(F)F)c(N)c1[N+](=O)[O-]`, the outcome was inactive.

Regarding `COC(=O)CSc1cc(N=c2sc(=O)n3n2CCCC3)c(F)cc1Cl`, the result was inactive.

`S=C(S)NCCNC(=S)S.[Mn+2].[S-]C([S-])=NCCN=C([S-])[S-].[Zn+2]`: the AC50 was 4.16 µM (active) and 3.27 µM (active) and 4.59 µM (active).
